# Several values for one entry are separate records, joined by “and”; a condition that tells them apart may be missing. Equal entries are not always repeated. Where a structure was tested more than once in an assay, its records may differ in their call. Activity calls are given as the source filed them. How the source made its calls: active means hit-call score of the fitted dose curve at least 0.9, where 1 is the maximum; inactive means score below 0.9.
# How the values were obtained:
# [1] = ATG_CRE_CIS: Attagene CIS-FACTORIAL HepG2 Assay for human cAMP Responsive Element (CRE) binding protein 3 (AID 2282926); details: HepG2 CRE cis-reporter, Attagene multiplexed mRNA; actives raise or lower the signal
# Outline: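 Capillary electrophoresis of 6-FAM-labelled, HpaI-digested PCR products quantified reporter transcripts. These came from HepG2 transiently transfected with cis-element reporters and exposed to test chemicals for 24 hours, with DMSO defining baseline activity.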
# [2] = molecular target: CCAAT/enhancer-binding protein beta (Homo sapiens) (UniProt P17676); assay: ATG_C_EBP_CIS: Attagene CIS-FACTORIAL HepG2 Assay for human CCAAT/Enhancer Binding Protein (C/EBP) beta (AID 2282927); details: HepG2 Attagene cis-factorial transcription factor reporter; actives raise or lower the signal
# Outline: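 HepG2, transient MRTU transfection, 24 h treatment. RT-PCR plus CE fluorescence; DMSO negative control, bidirectional fit.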
# [3] = ATG_CMV_CIS: Attagene CIS-FACTORIAL HepG2 Assay for human CMV (Internal Marker) (AID 2282928); details: HepG2 CMV promoter reporter, transcription factor profiling; actives raise or lower the signal;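 further: endpoint acts as a background internal control marker rather than a target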
# Outline: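 24 h chemical treatment, HepG2 with transient multi-reporter transfection; RNA → oligo(dT) RT → PCR → 6-FAM extension → HpaI digest → CE fluorescence. Bidirectional fit, DMSO negative control.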
# [4] = ATG_DR4_LXR_CIS: Attagene CIS-FACTORIAL HepG2 Assay for human Liver X Receptor (LXR), DR4 submotif (AID 2282929); details: HepG2 Attagene DR4 cis-reporter, mRNA transcription; AC50: actives raise or lower the signal unless noted; outcome: actives raise or lower the signal unless noted
# Outline: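 HepG2 cells were transiently transfected with multiple cis-regulated reporter units and dosed for 24 hours. The DR4 reporter mRNA was quantified by RT-PCR, 6-FAM labelling and capillary electrophoresis. Bidirectional fits used DMSO as baseline.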
# [5] = molecular target: Aryl hydrocarbon receptor (Homo sapiens) (UniProt P35869); assay: ATG_Ahr_CIS: Attagene CIS-FACTORIAL HepG2 Assay for human Aryl Hydrocarbon Receptor (Ahr) (AID 2282930); details: HepG2 AhR cis-factorial reporter transcription; actives raise or lower the signal
# Outline: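 Endogenous factor activity is tracked through cis-promoter reporter units transfected into HepG2 cells. Transcript levels at 24 h are read by fluorescent RT-PCR and capillary electrophoresis, with activity in either direction scored relative to DMSO.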
# [6] = ATG_AP_1_CIS: Attagene CIS-FACTORIAL HepG2 Assay for human Activator Protein 1 (AP-1) (AID 2282931); details: HepG2 Attagene cis-factorial AP-1 reporter mRNA; actives raise or lower the signal
# Outline: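 HepG2 cells transiently transfected with cis-element-driven reporter transcription units, dosed for 24 hours. Reporter mRNA measured by RT-PCR, 6-FAM labelling, HpaI digestion and capillary electrophoresis. Bidirectional fitting against DMSO baseline.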
# [7] = ATG_AP_2_CIS: Attagene CIS-FACTORIAL HepG2 Assay for human Activator Protein 2 (AP-2) (AID 2282932); details: HepG2 AP-2 cis-reporter, Attagene transcription factor profiling; AC50: actives raise or lower the signal unless noted; outcome: actives raise or lower the signal unless noted
# Outline: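 Read-out: fluorescent reporter mRNA via RT-PCR and capillary electrophoresis, 24 h post-dose in transiently transfected HepG2. Endogenous factors drive cis-promoter reporters; gain or loss of signal fitted bidirectionally against DMSO.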
# [8] = ATG_BRE_CIS: Attagene CIS-FACTORIAL HepG2 Assay for human Bone Morphogenetic Protein (BMP) Response Element (BRE) (AID 2282933); details: HepG2 BMP response element reporter, Attagene transcription factor profiling; actives raise or lower the signal
# Outline: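 Read-out: reporter mRNA induction quantified by RT-PCR and capillary electrophoresis after 24 h chemical exposure of transfected HepG2 cells. Endogenous factor activity on the BMP response element; gain or loss fitted against DMSO baseline.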
# [9] = molecular target: Retinoic acid receptor alpha (Homo sapiens) (UniProt P10276); assay: ATG_DR5_RAR_CIS: Attagene CIS-FACTORIAL HepG2 Assay for human Retinoic Acid Receptor Alpha (RARE), DR5 submotif (AID 2282934); details: HepG2 Attagene cis-factorial RARE DR5 reporter, mRNA; actives raise or lower the signal;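 on AC50: reporter responds to endogenous RAR alpha beta and gamma in HepG2 not RARA alone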
# Outline: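 After 24 h of chemical exposure, transiently transfected HepG2 cells were lysed for total RNA; the DR5-regulated reporter transcript was quantified via RT-PCR and capillary electrophoresis, with activity fitted bidirectionally against DMSO.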
# [10] = APR_HepG2_P-H2AX_72hr: Apredica 72-hour HepG2 Assay for H2AX Phosphorylation (AID 2282916); details: imaging, actives raise or lower the signal;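 further: phospho-histone H2A.x immunostain intensity per cell marking DNA damage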
# Outline: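 Phospho-H2A.x imaging endpoint in HepG2 after 72 hr compound exposure (0.39–200 uM, duplicate wells). Activity derived by bidirectional curve fitting with DMSO as baseline.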
# [11] = APR_HepG2_P-H2AX_24hr: Apredica 24-hour HepG2 Assay for H2AX Phosphorylation (AID 2282920); details: high-content imaging, actives raise or lower the signal
# Outline: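 HepG2 human liver cells were exposed for 24 hr to compounds at 0.39–200 uM in duplicate, with 0.5% v/v DMSO final. Fixed cells were immunostained for phospho-histone H2A.x plus Hoechst 33342, imaged by HCS fluorescence, and fitted bidirectionally against DMSO.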
# [12] = APR_HepG2_StressKinase_72hr: Apredica 72-hour HepG2 Assay for Stress Kinase (AID 2282921); details: HepG2 stress kinase (phospho-c-Jun) imaging, actives raise or lower the signal
# Outline: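 Stress kinase signal reflects nuclear phospho-c-Jun staining in fixed, permeabilized cells exposed 72 h to compound at 0.39–200 uM; DMSO-normalized, fitted for increases or decreases.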
# [13] = APR_HepG2_StressKinase_24hr: Apredica 24-hour HepG2 Assay for Stress Kinase (AID 2282922); details: HepG2 stress kinase (phospho-c-Jun) imaging, actives raise or lower the signal
# Outline: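 Read-out: phospho-c-Jun immunofluorescence (Cy3 secondary) quantified by high-content imaging at 20x, nuclei defined by Hoechst 33342. Human HepG2 liver cells dosed 24 hr, 0.39–200 uM, DMSO 0.5% v/v; gain or loss of signal fitted relative to DMSO.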
# [14] = APR_HepG2_NuclearSize_72hr: Apredica 72-hour HepG2 Assay for Nuclear Size (AID 2282925); details: high-content imaging, actives raise or lower the signal
# Outline: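 Read-out: nuclear diameter from Hoechst 33342 images (ArrayScan, 20x, six fields/well), via cell-cycle image analysis. HepG2 were dosed 0.39–200 uM for 72 hr in 0.5% DMSO. Bidirectional fit relative to DMSO.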
# [15] = ATG_E_Box_CIS: Attagene CIS-FACTORIAL HepG2 Assay for human Enhancer Box (E-box) (AID 2282936); details: HepG2 E-box cis-reporter transcription, actives raise or lower the signal
# Outline: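 Transiently transfected HepG2, endogenous TF-driven reporters, 24 h dosing. Readout: RT-PCR plus capillary electrophoresis of fluorescent reporter fragments. Gain or loss of signal fitted bidirectionally against DMSO baseline.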
# [16] = APR_HepG2_MitoMembPot_72hr: Apredica 72-hour HepG2 Assay for Mitochondrial Membrane Potential (AID 2282917); details: imaging, actives raise or lower the signal
# Outline: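 HepG2 cells dosed 72 hr with compound at 0.39–200 uM in duplicate, 0.5% v/v DMSO final. Mitochondria stained with 250 nM MitoTracker Red CMXRos for 30 min before formaldehyde fixation, imaged by high-content fluorescence; bidirectional fit versus DMSO.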
# [17] = APR_HepG2_MicrotubuleCSK_72hr: Apredica 72-hour HepG2 Assay for Microtubule CSK Stabilty (AID 2282919); details: HepG2 microtubule cytoskeleton, high-content imaging, actives raise or lower the signal
# Outline: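 HepG2, 72 hr cmpd exposure, 0.39–200 uM (10 pts, duplicate), 0.5% DMSO. 3.7% formaldehyde fix, 0.5% Triton perm, anti-alpha-tubulin/Cy5 plus Hoechst. HCS fluorescence intensity; bidirectional fit vs DMSO baseline; taxol as positive control.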
# [18] = APR_HepG2_MitoMass_72hr: Apredica 72-hour HepG2 Assay for Mitochondrial Mass (AID 2282924); details: high-content imaging, actives raise or lower the signal;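 further: MitoTracker Red CMXRos stain intensity per cell imaged as mitochondrial mass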
# Outline: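 Read-out: MitoTracker Red fluorescence intensity from automated imaging (20x, six fields per well) in human HepG2 liver cells. Dosing ran 72 hr, 0.39–200 uM, 0.5% DMSO; bidirectional curve fitting versus DMSO baseline.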
# [19] = molecular target: Transcription factor E2F1 (Homo sapiens) (UniProt Q01094); assay: ATG_E2F_CIS: Attagene CIS-FACTORIAL HepG2 Assay for human E2F Transcription Factor 1 (AID 2282935); details: HepG2 Attagene cis-reporter, E2F reporter RNA transcripts; actives raise or lower the signal
# Outline: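 Transient MRTU transfection of HepG2; 24 h compound exposure; RNA → oligo(dT) RT → PCR → FAM label → HpaI cut → CE fluorescence. Gain/loss of signal fit against DMSO.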
# Retinoic acid receptor alpha (Homo sapiens), sequence (P10276 whole entry, looked up): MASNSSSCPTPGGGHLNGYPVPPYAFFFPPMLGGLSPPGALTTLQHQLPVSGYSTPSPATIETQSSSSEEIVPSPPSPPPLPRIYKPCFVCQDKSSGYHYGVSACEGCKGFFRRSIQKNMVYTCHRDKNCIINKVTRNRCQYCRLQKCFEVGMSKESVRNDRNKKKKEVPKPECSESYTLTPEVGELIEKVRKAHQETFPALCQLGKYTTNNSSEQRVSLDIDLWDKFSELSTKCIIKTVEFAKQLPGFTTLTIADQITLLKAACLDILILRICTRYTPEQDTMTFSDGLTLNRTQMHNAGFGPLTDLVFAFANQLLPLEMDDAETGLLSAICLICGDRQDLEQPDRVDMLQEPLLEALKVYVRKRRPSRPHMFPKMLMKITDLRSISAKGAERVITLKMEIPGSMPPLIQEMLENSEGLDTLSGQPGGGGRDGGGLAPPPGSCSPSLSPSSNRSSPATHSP
# Aryl hydrocarbon receptor (Homo sapiens), sequence (P35869 whole entry, looked up): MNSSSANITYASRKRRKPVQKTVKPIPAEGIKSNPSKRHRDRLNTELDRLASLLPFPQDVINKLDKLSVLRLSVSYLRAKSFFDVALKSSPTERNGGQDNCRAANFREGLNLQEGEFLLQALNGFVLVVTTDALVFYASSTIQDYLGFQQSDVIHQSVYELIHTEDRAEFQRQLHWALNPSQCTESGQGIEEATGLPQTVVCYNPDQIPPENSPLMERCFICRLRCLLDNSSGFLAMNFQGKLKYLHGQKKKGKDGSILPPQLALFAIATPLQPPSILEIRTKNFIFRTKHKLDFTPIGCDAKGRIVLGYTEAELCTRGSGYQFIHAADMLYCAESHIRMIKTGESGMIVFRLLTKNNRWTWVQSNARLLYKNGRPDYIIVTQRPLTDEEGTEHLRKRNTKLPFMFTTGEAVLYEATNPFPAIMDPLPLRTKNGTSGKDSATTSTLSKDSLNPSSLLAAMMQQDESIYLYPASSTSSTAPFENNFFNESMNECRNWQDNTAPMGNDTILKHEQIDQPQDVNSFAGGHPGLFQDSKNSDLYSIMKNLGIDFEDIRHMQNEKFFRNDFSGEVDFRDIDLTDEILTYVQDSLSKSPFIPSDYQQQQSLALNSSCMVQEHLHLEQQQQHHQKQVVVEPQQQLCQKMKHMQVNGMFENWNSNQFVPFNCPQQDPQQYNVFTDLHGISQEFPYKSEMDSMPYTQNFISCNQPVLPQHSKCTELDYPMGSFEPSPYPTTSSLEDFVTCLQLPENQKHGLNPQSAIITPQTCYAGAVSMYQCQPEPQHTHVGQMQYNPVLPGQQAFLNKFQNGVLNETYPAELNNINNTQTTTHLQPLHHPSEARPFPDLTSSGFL
# Transcription factor E2F1 (Homo sapiens), sequence (Q01094 whole entry, looked up): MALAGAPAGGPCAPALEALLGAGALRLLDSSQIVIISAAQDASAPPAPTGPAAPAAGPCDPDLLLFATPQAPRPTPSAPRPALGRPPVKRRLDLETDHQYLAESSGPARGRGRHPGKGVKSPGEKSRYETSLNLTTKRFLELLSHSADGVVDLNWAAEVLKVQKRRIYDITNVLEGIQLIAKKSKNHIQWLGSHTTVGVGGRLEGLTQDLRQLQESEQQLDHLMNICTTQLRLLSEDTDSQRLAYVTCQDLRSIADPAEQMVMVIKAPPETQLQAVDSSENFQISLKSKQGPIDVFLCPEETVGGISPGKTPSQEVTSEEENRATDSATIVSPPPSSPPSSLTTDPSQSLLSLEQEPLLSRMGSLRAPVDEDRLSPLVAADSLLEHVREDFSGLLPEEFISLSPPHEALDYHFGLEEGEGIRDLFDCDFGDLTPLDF
# CCAAT/enhancer-binding protein beta (Homo sapiens), sequence (P17676 whole entry, looked up): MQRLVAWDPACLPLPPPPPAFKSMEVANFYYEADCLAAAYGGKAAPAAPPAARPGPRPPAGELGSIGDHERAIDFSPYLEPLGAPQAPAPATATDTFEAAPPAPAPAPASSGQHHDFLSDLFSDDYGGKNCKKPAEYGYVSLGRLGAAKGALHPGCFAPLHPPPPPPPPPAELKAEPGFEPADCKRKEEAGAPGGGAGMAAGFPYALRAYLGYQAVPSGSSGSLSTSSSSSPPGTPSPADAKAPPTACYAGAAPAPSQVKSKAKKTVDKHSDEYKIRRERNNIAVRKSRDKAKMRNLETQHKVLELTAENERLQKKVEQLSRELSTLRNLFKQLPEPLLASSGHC
compound,measurement,setting,value
CCCCC(CC)C(=O)OCCOCCOCCOCCOC(=O)C(CC)CCCC (stereo not given),outcome,[1],inactive
same,outcome,[2],inactive
same,outcome,[3],inactive
same,outcome,[4],inactive
same,outcome,[5],inactive
same,outcome,[6],inactive
same,outcome,[7],inactive
same,outcome,[8],inactive
same,outcome,[9],inactive
CCCCC(CC)C(=O)O (stereo not given),outcome,[10],inactive
same,outcome,[11],inactive
same,outcome,[12],inactive
same,outcome,[13],inactive
same,outcome,[14],inactive
same,outcome,[1],inactive
same,outcome,[2],inactive
same,outcome,[3],inactive
same,outcome,[4],inactive
same,outcome,[6],inactive
same,outcome,[8],inactive
same,outcome,[15],inactive
O=S(=O)(O)C(F)(F)C(F)(F)C(F)(F)C(F)(F)C(F)(F)C(F)(F)C(F)(F)C(F)(F)C(F)(F)C(F)(F)F,outcome,[1],inactive
same,outcome,[2],inactive
same,outcome,[3],inactive
same,AC50,[4],8.16 µM (active) and 10.2 µM (active)
same,AC50,[5],50.1 µM (active) and 45.9 µM (active)
same,AC50,[6],22.4 µM (active) and 16.6 µM (active)
same,outcome,[7],inactive
same,outcome,[8],inactive
same,outcome,[9],inactive
O=C(NO)c1ccccc1,AC50,[1],8.57 µM (active)
same,outcome,[1],inactive
same,outcome,[2],inactive
same,AC50,[3],37.2 µM (active) [middle of 4 runs]
same,AC50,[4],26.6 µM (active) [middle of 4 runs]
same,AC50,[5],19 µM (active) and 22.3 µM (active)
same,outcome,[5],inactive
same,AC50,[6],26.5 µM (active) [middle of 4 runs]
same,AC50,[7],63.6 µM (active) and 59.8 µM (active)
same,outcome,[7],inactive
same,AC50,[8],21 µM (active) [middle of 4 runs]
same,AC50,[9],13.7 µM (active) [middle of 4 runs]
CCCCCCCCCCCCCCC,outcome,[10],inactive
same,outcome,[16],inactive
same,outcome,[17],inactive
same,outcome,[11],inactive
same,outcome,[12],inactive
same,outcome,[13],inactive
same,outcome,[18],inactive
same,outcome,[14],inactive
same,outcome,[1],inactive
same,outcome,[2],inactive
same,outcome,[3],inactive
same,outcome,[4],inactive
same,outcome,[6],inactive
same,outcome,[7],inactive
same,outcome,[8],inactive
same,outcome,[9],inactive
same,outcome,[19],inactive
same,outcome,[15],inactive
NC(=NCCCCCCN=C(N)/N=C(\N)Nc1ccc(Cl)cc1)/N=C(\N)Nc1ccc(Cl)cc1,AC50,[1],24 µM (active)
same,outcome,[1],inactive
same,AC50,[2],24.6 µM (active)
same,outcome,[2],inactive
same,AC50,[3],163 µM (active) and 166 µM (active)
same,outcome,[3],inactive
same,outcome,[4],inactive
same,AC50,[5],21.9 µM (active)
same,outcome,[5],inactive
same,AC50,[8],3.85 µM (active) and 3.17 µM (active)
same,outcome,[8],inactive
same,AC50,[19],48.6 µM (active)
same,outcome,[19],inactive
same,AC50,[15],26.8 µM (active) and 23.9 µM (active)
same,outcome,[15],inactive
FC(OC(F)(F)C(F)(F)C(F)(F)F)C(F)(F)F (stereo not given),outcome,[1],inactive
same,outcome,[2],inactive
same,outcome,[3],inactive
same,outcome,[4],inactive
same,outcome,[5],inactive
same,outcome,[6],inactive
same,outcome,[7],inactive
same,outcome,[8],inactive
same,outcome,[9],inactive
same,outcome,[19],inactive
O=C(O)CCC(F)(F)C(F)(F)C(F)(F)C(F)(F)C(F)(F)F,outcome,[1],inactive
same,outcome,[2],inactive
same,outcome,[3],inactive
same,outcome,[4],inactive
same,outcome,[5],inactive
same,outcome,[6],inactive
same,outcome,[7],inactive
same,outcome,[8],inactive
same,outcome,[9],inactive
same,outcome,[19],inactive

# Reference: PubChem BioAssay (EPA / NIEHS)
